CtBP-E1A blk = qHTS Assay for Inhibitors of the CtBP/E1A Interaction; AlphaScreen GST-E1A/His-CtBP binding, 1536-well; stronger effect = lower value; 0.49% of 340,000 active; activity change, % (no concentration beside the values); CtBP / adenovirus E1A interaction (AlphaScreen); in the data active means activity change below about -65%; inconclusive means mostly about -30% to -63%; further: on the % scale 0 is the no-effect control and ±100 the full control effect
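Homogeneous bead-based format: GST-tagged E1A captured on glutathione donor beads, His-tagged CtBP on nickel acceptor beads; compounds precede bead addition by 2 h at 37 °C.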
HP1b binding inh = HTS for Inhibitors of HP1-beta Chromodomain Interactions with Methylated Histone Tails | Chromobox protein homolog 1 (Homo sapiens), P83916 | AlphaScreen HP1-beta / biotin-H3K9me3 peptide binding | Potency, µM (highest dose often 114 µM), without a hit: top-dose activity change, negative = inhibition, usual class: inhibitors | 0.56% of 390,000 active | AID 540317, 2011; further: potency means the concentration at half of the fitted maximal effect; nearly all actives have a fitted effect of over 70% in size
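AlphaScreen: HP1-beta (50 nM) preformed 30 min with biotin-H3(1-18)K9me3 peptide (50 nM) in PBS pH 7.4, 0.01% Tween-20. Compound added for 30 min at RT, then streptavidin donor/nickel chelate acceptor beads (10 ug/mL) for 30 min.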
BAZ2B block = qHTS Assay for Inhibitors of BAZ2B; Bromodomain adjacent to zinc finger domain protein 2B (Homo sapiens), Q9UIF8; AlphaScreen BAZ2B-H3K14Ac peptide displacement; Potency, µM (doses to about 114 µM), for the others: at the highest dose activity change, negative = inhibition, actives largely listed as inhibitors; 4.4% of 360,000 active; further: potency means the concentration at half of the fitted maximal effect; on the % scale 0 is the no-effect control and ±100 the full control effect; nearly all actives have a fitted effect of over 60% in size
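AlphaScreen luminescence quantifies BAZ2B engagement of H3K14Ac peptide; the protein and biotinylated peptide are both at 50 nM final, buffer PBS pH 7.4 with 0.01% Tween-20, all steps at room temperature.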
Six1-Eya2 inh = qHTS Assay for Inhibitors of the Six1/Eya2 Interaction. AID 651725, 2012. 0.56% of 360,000 active. AlphaScreen GST-Six1/His-Eya2 binding, biochemical; stronger effect = lower value. activity change, % (concentration not given with the values); in the data active means activity change below about -65%; inconclusive means mostly about -30% to -63%; further: on the % scale 0 is the no-effect control and ±100 the full control effect
Target sequence (O00167 whole entry, looked up): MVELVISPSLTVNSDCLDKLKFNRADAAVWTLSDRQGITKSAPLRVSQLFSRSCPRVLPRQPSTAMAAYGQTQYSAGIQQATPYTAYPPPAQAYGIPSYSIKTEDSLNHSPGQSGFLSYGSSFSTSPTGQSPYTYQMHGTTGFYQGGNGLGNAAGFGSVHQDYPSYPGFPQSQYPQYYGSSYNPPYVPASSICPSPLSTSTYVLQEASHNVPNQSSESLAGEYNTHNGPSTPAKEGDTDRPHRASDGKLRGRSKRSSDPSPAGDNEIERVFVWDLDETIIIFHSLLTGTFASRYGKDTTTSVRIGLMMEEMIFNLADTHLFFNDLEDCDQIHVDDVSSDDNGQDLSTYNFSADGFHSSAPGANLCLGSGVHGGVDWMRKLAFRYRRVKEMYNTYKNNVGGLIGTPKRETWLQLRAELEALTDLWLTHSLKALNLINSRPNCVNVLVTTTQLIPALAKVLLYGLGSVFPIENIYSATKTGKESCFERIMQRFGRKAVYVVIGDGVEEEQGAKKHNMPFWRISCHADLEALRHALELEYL
Target sequence (Q15475 whole entry, looked up): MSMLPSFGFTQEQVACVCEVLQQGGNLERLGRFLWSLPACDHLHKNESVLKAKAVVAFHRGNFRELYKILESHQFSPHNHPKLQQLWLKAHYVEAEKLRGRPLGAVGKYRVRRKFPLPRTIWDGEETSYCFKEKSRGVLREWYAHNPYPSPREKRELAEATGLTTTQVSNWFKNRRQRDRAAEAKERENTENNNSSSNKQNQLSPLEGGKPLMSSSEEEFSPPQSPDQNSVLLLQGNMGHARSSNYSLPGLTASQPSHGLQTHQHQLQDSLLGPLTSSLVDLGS
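GST-Six1 + His-Eya2 (5X stock: 250/500 nM); Tris pH 8.0, 300 mM NaCl, 0.05% BSA, 0.02% Tween 20; GSH donor/Ni acceptor beads; 1 h 37 °C dark; AlphaScreen readout.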
G9a inh = qHTS Assay for Inhibitors of Histone Lysine Methyltransferase G9a | Histone-lysine N-methyltransferase EHMT2 (Homo sapiens), Q96KQ7 | G9a H3K9 monomethylation, AlphaScreen, 2 h | Potency, µM (doses to about 102 µM), for inactives: top-dose activity, negative = inhibition, most hits filed as inhibitors | 8.8% of 350,000 active; further: potency means the concentration at half of the fitted maximal effect; on the % scale 0 is the no-effect control and ±100 the full control effect; nearly all actives have a fitted effect of over 75% in size
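Compounds were preincubated with 20 nM G9a for 15 min, after which biotinylated H3K9 peptide (500 nM) and SAM (20 uM) started a 2 h room-temperature reaction. Monomethylated product was quantified by antibody-based AlphaScreen chemiluminescence.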
JMJD2A Tudor inh = qHTS Assay for Inhibitors of JMJD2A-Tudor Domain; AID 504339, 2011; 4.4% of 390,000 active; Potency, µM (series often up to 114 µM), for the others: at the top dose activity change, negative = inhibition, usual class: inhibitors; AlphaScreen JMJD2A-Tudor / H3K4me3 peptide binding; Lysine-specific demethylase 4A (Homo sapiens), O75164; further: potency means the concentration at half of the fitted maximal effect; on the % scale 0 is the no-effect control and ±100 the full control effect; nearly all actives have a fitted effect of over 50% in size
Active calls of the source: *; ? = inconclusive; / = no result given; ! = repeats disagree; [ ] = remark or other dose. This is a sample that favours compounds with a hit; in the whole collection about 10% have one here. Unless noted, the call rests on the fitted dose curve; in most records, active means well fitted inhibition curve with a large enough effect; inconclusive means small, poorly fitted or top-dose-only effect; inactive means no such curve, though single readings can be large or run the other way.

SMILES	CtBP-E1A blk	HP1b binding inh	BAZ2B block	Six1-Eya2 inh	G9a inh	JMJD2A Tudor inh
Cc1ccc(S(=O)(=O)N(C)C)cc1NC(=O)C(C)OC(=O)C1CCC1 (stereo unspecified)	12	31%	/	0	/	12%
NC(Cc1ccc(F)cc1)c1csc(Nc2ccc(C(=O)NCCCO)cn2)n1 (stereo unspecified)	-72*	/	/	-68*	/	/
N#C/C(=C\c1ccc(OCc2ccccc2)cc1)C(N)=O	-16	?	1%	-4	-28%	14µM*
CCCCCCCCCCCCCCCCOCCOCCOCCOCCOCCOCCOCCOCCOCCOCCOCCOCCOCCOCCOCCOCCOCCOCCOCCOCCO	/	/	/	/	-5%[12.7 µM]	/
Cc1ccc(-n2nc(C)c3c2NC2=C(C(=O)CC(C)(C)C2)C3c2ccccc2OCC(=O)O)cc1 (stereo unspecified)	12	-6%	/	1	?	56µM*
O=C(CCS(=O)(=O)c1cc2c(cc1Cl)NC(=O)CO2)NCc1ccc(F)cc1	2	44%	0%	0	15%	4%
Cc1ccc(C)c(N2CCN(S(=O)(=O)c3c(C)nc4sccn4c3=O)CC2)c1	/	19%	3%	/	-31%[59 µM]	-1%
CCCC(=O)NC(c1ccccc1Cl)c1c(O)ccc2ccccc12 (stereo unspecified)	9	13%	?	-7	2%[59 µM]	-14%
Cc1cc(C)c(OCC(O)CN2CCN(C(=O)c3ccccc3)CC2)c(C)c1 (stereo unspecified)	/	?	?	3	20µM*	22µM*
Cc1cccc(NC(=O)c2nc[nH]c2C(=O)Nc2cccc(C)c2)c1	-25	31%	?	10	-23%	-10%
O=C(Nc1nnc(C2=COCCO2)o1)c1ccc([N+](=O)[O-])cc1	0	41%	35µM*	14	?	50µM*
Cc1ccc(CNC(=O)CCS(=O)(=O)c2ccc3c(c2)CC(C)N3C(=O)C2CC2)cc1 (stereo unspecified)	3	24%	-13%[57.1 µM]	-2	12%	-1%
Cc1ccc(C2C(C#N)=C(N)Oc3n[nH]c(-c4cccs4)c32)s1 (stereo unspecified)	0	10%	?	-7	50µM*	-18%
O=C(NCCNC1CCC(c2ccccc2)CC1)c1cccs1 (stereo unspecified)	1	?	50µM*	7	28µM*	2.2µM*
COC(=O)C1=C(O)/C(=C\c2ccc(CNS(=O)(=O)c3ccc(Cl)cc3)o2)N=C1C	0	-2%	?	0	13µM*	-25%
CCN(CC)S(=O)(=O)c1cccc(C(=O)N/N=C2\CCCC(=O)C2)c1	0	34%	-3%	-2	/	-15%
CN(C)NC(=S)Nc1cccc(C(F)(F)F)c1	1	28%	0%	7	/	7%
COc1cc(OC)c(OC)cc1/C=N/n1c(COc2ccccc2)n[nH]c1=S	0	?	-32%	-1	?	18µM*
NNc1nc(-c2ccccc2)cc(-c2ccccc2O)n1	-28	3%	50µM*	-16	7%	?
CCC(CO)Oc1cc(NCc2ccc(C)cc2)c2ncn(C(C)C)c2c1 (stereo unspecified)	-21	-3%	/	-2	/	56µM*
O=C(COC(=O)c1cccnc1Cl)NCCCc1ccccc1	1	28%	12%	2	17%[2.33 µM]	-12%
S=c1[nH]nc(-c2ccc(Cl)cc2)n1-c1cccnc1	/	42%	-16%	8	10µM*	8.9µM*

Source: PubChem BioAssay (National Center for Advancing Translational Sciences (NCATS))
